High-throughput results from PubChem BioAssay.
Shown are actives, neighbours in structure and some others; about 21% of the full set was active somewhere.
Gal4-VP16 FLuc = Gal4-VP16 reporter inhibition counter-screen; Drosophila S2 Gal4-VP16 UAS-luciferase, luminescence, 20 h; actives 3.5% (n = 310,000); AID 2546; Potency, µM (series often up to 53.6 µM), for inactives: at the highest dose activity, negative = inhibition, hits mostly inhibitors;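 also: Gal4-VP16 expression switched on by copper sulfate through the metallothionein promoter; potency is read from the fitted curve at half-maximal effect; nearly all actives have a fitted effect of over 50% in size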
RORgamma inh = ROR gamma (mouse) transcription inhibition. P51450. Drosophila S2 Gal4-RORgamma UAS-luciferase reporter, 20 h. Potency, µM (doses to about 53.6 µM), without a hit: top-dose activity change, negative = inhibition, hits mostly inhibitors. actives 5.4% (n = 310,000). AID 2551; also: potency is read from the fitted curve at half-maximal effect; nearly all actives have a fitted effect of over 60% in size
Target sequence (P51450 whole entry, looked up, the tested form may be a part): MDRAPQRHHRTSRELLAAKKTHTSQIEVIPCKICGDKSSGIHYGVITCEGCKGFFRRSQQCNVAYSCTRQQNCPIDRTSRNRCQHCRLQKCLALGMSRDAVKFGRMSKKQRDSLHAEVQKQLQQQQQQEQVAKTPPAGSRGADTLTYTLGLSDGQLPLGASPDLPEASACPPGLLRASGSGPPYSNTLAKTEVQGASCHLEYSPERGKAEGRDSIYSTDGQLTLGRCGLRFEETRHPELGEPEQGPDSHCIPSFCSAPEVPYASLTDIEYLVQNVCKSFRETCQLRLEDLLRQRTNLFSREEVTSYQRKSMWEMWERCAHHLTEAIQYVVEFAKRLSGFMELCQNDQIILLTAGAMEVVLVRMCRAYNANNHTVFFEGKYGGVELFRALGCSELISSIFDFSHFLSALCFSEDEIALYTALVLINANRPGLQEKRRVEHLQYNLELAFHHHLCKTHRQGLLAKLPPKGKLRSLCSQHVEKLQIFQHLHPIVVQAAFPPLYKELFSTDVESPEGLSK
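Luminescence from a UAS-regulated Photinus luciferase reporter in stably transfected Drosophila Schneider cells is measured; decreased signal marks ROR gamma inhibition. Fusion expression is induced by 700 uM copper sulfate for 20 hr.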
IL-1B inflam inh = blocks inflammasome-driven IL-1 beta release. THP-1 LPS/ATP IL-1B secretion, AlphaLISA, 16 h; stronger effect = lower value. activity change, % at 57.5 µM. actives 4.7% (n = 360,000). AID 743279; in the data active = activity change below about -50%; inconclusive = mostly about -30% to -49%
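Secreted IL-1B measured by AlphaLISA bead assay after 16 h compound exposure of THP-1 cells; compounds (final up to 57.5 uM) added 1 h before LPS (250 ng/mL) and ATP (1.25 mM) stimulation; lower signal means less secretion.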
DT40 TDP1 no CPT = qHTS for Inhibitors of human tyrosyl-DNA phosphodiesterase 1 (TDP1): qHTS in cells in absence of CPT. DT40 Tdp1-/- hTDP1 cells, no CPT, ATP luminescence, 48 h. Potency, µM (top dose mostly 46.2 µM), for the others: at the highest dose activity change, negative = growth inhibition, actives largely listed as inhibitors. actives 15% (n = 420,000). AID 686978, 2013; also: potency is read from the fitted curve at half-maximal effect; nearly all actives have a fitted effect of over 55% in size
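Stably hTDP1-transfected Tdp1-null chicken DT40 cells were treated with library compounds minus camptothecin and grown for at least 48 hr at 37 °C, after which cellular ATP was quantified by luminescence.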
ELG1 DNA repair = ELG1-dependent DNA repair inhibition | Potency, µM (highest dose often 46.1 µM), for inactives: at the top dose activity change, negative = inhibition, usual class: inhibitors | actives 2.3% (n = 330,000) | HEK293T ELG1-luciferase reporter, luminescence, 16 h; DNA damage induced by 5-fluorouridine | AID 504467; also: potency is read from the fitted curve at half-maximal effect; nearly all actives have a fitted effect of over 55% in size
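Cells (2,000 per well) received 5-fluorouridine plus test compound or DMSO and were incubated 16 hr at 37 °C, 5% CO2. Luciferase activity was read by luminescence 30 min after ONE-Glo addition; signal suppression marked inhibition of damage-induced ELG1 function.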
TDP1 cell CPT = growth inhibition of DT40 Tdp1-/-;hTDP1 cells with camptothecin (screen for TDP1 inhibitors). Potency, µM (doses to about 46.2 µM), for inactives: at the top dose activity change, negative = growth inhibition, most hits filed as inhibitors. actives 12% (n = 420,000). chicken DT40 Tdp1-/-;hTDP1 cells + 20 nM CPT, ATP luminescence, 48 h. AID 686979; also: potency is read from the fitted curve at half-maximal effect; nearly all actives have a fitted effect of over 55% in size
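Cell growth measured by CellTiter-Glo luminescence after a minimum 48 h, 37 C compound exposure with 20 nM CPT in Tdp1-knockout DT40 cells stably expressing hTDP1, seeded 400/well; qHTS titration format.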
* marks the source's active call; other numbers are inactive results; i = inactive; u = inconclusive; x = no result shown; [ ] = another dose, or the depositor's remark. Unless noted, calls follow the shape of the dose curve; as a rule, active = well fitted curve in the direction sought with a large enough effect; inconclusive = small, poorly fitted or top-dose-only effect, or another doubt; inactive = no such curve, though single readings can be large; an effect the other way counts as inactive or inconclusive. % is scaled to controls: 0 for no effect and ±100 for the full control effect.

SMILES	Gal4-VP16 FLuc	RORgamma inh	IL-1B inflam inh	DT40 TDP1 no CPT	ELG1 DNA repair	TDP1 cell CPT
CCOc1ccc(CCNC(=O)CCNC(=O)c2ccccc2Cl)cc1OCC	-1%	3%	19	-5%	-3%	-10%
Cc1ccc(C(=O)OCC(=O)N2CCC(C)CC2)cc1S(=O)(=O)N1CCOCC1	x	x	5	-29%	x	-25%
CSCC[C@H](NC(=O)[C@H](CC(C)C)NC(=O)CNC(=O)[C@H](Cc1ccccc1)NC(=O)[C@H](Cc1ccccc1)NC(=O)[C@H](CCC(N)=O)NC(=O)[C@H](CCC(N)=O)NC(=O)[C@@H]1CCCN1C(=O)[C@H](CCCCN)NC(=O)[C@@H]1CCCN1C(=O)[C@@H](N)CCCN=C(N)N)C(N)=O	-10%	11%	x	x	x	x
CCCCC[C@H](O)/C=C/C=C\C/C=C\C=C\[C@@H](O)CCCC(=O)O	6%	12%	x	x	x	x
CN1CCN(CC(=O)Nc2ccc(Oc3ccccc3)cc2)CC1	0%	-4%	2	u	-18%	-20%
Cn1cnc(S(=O)(=O)N2CCC(C(=O)NCc3ccc(Cl)cc3)CC2)c1	x	x	x	u	x	1%
O=C(Nc1nccs1)C1(S(=O)(=O)c2ccc(Cl)cc2)CC1	u	7.1µM*	-9	-21%	-2%	-15%
CC(=O)[C@H]1CC[C@H]2[C@@H]3CC=C4C[C@@H](O)CC[C@]4(C)[C@H]3CC[C@]12C	x	x	44	u	15%	u
Cc1cc(C(=O)N/N=C/c2cccnc2)c2ccccc2n1	-3%	-3%	40	u	-3%	u
COc1ccc(NC(=O)c2cc3c(Cl)nc4ccccc4c3s2)cc1OC	u	u	-8	21µM*	u	u
Cc1c(N=C2N=C(NC(=O)Nc3ccc(Cl)cc3)c3ccccc32)c(=O)n(-c2ccccc2)n1C	-8%	9%	-1	23µM*	-4%	18µM*
Cc1ccc(CNCc2c(C(=O)O)n(Cc3ccc(C)cc3)c3cc(C)ccc23)cc1	x	x	x	u	x	23µM*
CCOC(=O)C1=CCC(c2ccccc2C)N(S(=O)(=O)c2ccc(C)cc2)C1 (stereo not given)	x	x	52	15µM*	x	10µM*
CC(Oc1ccc(Cl)cc1Cl)c1ccnc2nc(N3CCOCC3)nn12 (stereo not given)	-8%	u	-52*	18µM*	u	u
Cc1ccccc1C1CC(=O)Oc2ccc(O)cc21 (stereo not given)	-4%[96.6 µM]	-12%[96.6 µM]	x	x	x	x
CCOc1ccc(CNC(=O)C2Cc3ccccc3N2C(=O)CC)cc1 (stereo not given)	x	x	x	-26%	x	-24%
CCOC(=O)C(C)Sc1nc(-c2ccccc2Cl)cc(-c2ccccc2)c1C#N (stereo not given)	x	x	x	u	x	13µM*
COC(=O)c1ccc(NC(=O)N2CCc3c([nH]c4ccccc34)C2c2ccc(C)cc2)cc1 (stereo not given)	x	x	x	5.8µM*	x	u
COc1ccc(NC(=O)c2ccc3c(SCC(=O)O)c4c(nc3c2)CCCC4)cc1Cl	9%	29%	x	x	10%	x
O=C(OCC(=O)N1CCCCCC1)c1ccc(Cl)c(S(=O)(=O)N2CCCC2)c1	-3%	u	-1	u	-6%	23µM*
Cc1onc(-c2ccccc2)c1C(=O)N/N=C/c1ccccc1OC(C)C	-19%	u	u	-22%	3%	-22%
Cc1cccc(NC(=O)COC(=O)CN2C(=O)C3CCCCC3C2=O)c1C (stereo not given)	x	x	12	-8%	x	-10%
O=C(NCC1CC1)c1ccc2c(c1)S(=O)(=O)c1cc(Cl)ccc1C2=O	x	x	u	u	10%	u
NCCc1c(-c2ccccc2)n(-c2ccccc2)c2ccccc12	u	u	-97*	u	-13%	u
CC(=C1C(=O)c2ccccc2C1=O)N1CCC(C(N)=O)(N2CCCCC2)CC1	12%	1%	46	-15%	0%	2%
SMILES	Gal4-VP16 FLuc	RORgamma inh	IL-1B inflam inh	DT40 TDP1 no CPT	ELG1 DNA repair	TDP1 cell CPT
CCOC(=O)CCN1C(=O)[C@H]2[C@H]3[C@H](O)[C@H](O)C/C(=N/O[C@@H]4O[C@@H](COC(C)=O)[C@@H](OC(C)=O)[C@@H](OC(C)=O)[C@H]4OC(C)=O)[C@@H]3CC[C@@H]2C1=O	-3%[10 µM]	1%[10 µM]	x	x	x	x
O=C(C[n+]1cccc(C(=O)Nc2ccccc2)c1)c1ccccc1	x	x	-4	18µM*	x	u
NC(=O)c1ccccc1NC(=O)c1cccc(C(=O)Nc2ccccc2C(N)=O)n1	x	x	-11	u	x	-16%
CCOc1ccccc1C(=O)N1CC(=O)Nc2ccc(C)cc2C1c1ccccc1 (stereo not given)	x	x	x	23µM*	x	u
COc1ccc(C(C)(O)c2nc(-c3ccc(F)cc3OC)cs2)cc1 (stereo not given)	x	x	46	10µM*	x	8.2µM*
CSc1ccc(/C=C2\C=Cc3ccccc32)cc1	x	x	x	u	x	5%
c1ccc2c(c1)CCCN2	x	x	x	6%	x	4%
Cc1ccc(C(=O)OCC(=O)c2c[nH]c3ccccc23)cc1NC(=O)c1ccco1	1%	26%	u	21µM*	-24%	u
COc1ccc(C2(c3ccc(O)cc3O)CC(c3ccccc3Cl)NC(=S)N2)cc1 (stereo not given)	-13%	1%	-90*	u	3%	u
O=C(CN1C(=O)NC2(CCCC2)C1=O)OCc1cc(=O)n2cc(Br)ccc2n1	-93%	3.2µM*	5	-1%	15%	-5%
Cc1ccc(CSc2nnc(SCC(=O)N/N=C/C=C/c3ccccc3[N+](=O)[O-])s2)cc1	u	11µM*	20	u	u	u
CC1(C)CC(=O)C2=C(C1)Nc1cc(Cl)ccc1S2	-2%	-14%	-3	u	23µM*	u
COc1ccc(CNC(=O)c2cnn(-c3nccc(-c4ccco4)n3)c2C)cc1OC	x	x	x	-15%	x	11%[9.04 µM]
O=C(NC1=NCCS1)c1cc2ccccc2o1	8.9µM*	7.1µM*	-1	-9%	u	-16%
CCOC(=O)[C@]12CCCC=C1N(CCc1ccc(OC)c(OC)c1)C(=O)[C@H](CC(=O)NCC13CC4CC(CC(C4)C1)C3)C2	x	x	-20	16µM*	x	15µM*
O=C(CCc1ccc(S(=O)(=O)N2CCOCC2)cc1)Nc1nc(COc2ccccc2)cs1	u	-39%	u	u	21µM*	15µM*
O=[N+]([O-])c1ccc(/C=N\NS(=O)(=O)c2ccc(F)cc2)o1	14µM*	u	-29	u	12%	15µM*
